V-ATPase pHluor = alters yeast V-ATPase proton transport; S. cerevisiae, pHLuorin cytosolic pH fluorescence; response, % at 10 µM; hit rate 0.37% among 350,000; AID 504577; in the data active = response mostly above about 7.3%, no sharp cut-off; inactive = mostly below about 5.4%; also: actives read high
beta cell repl = induces beta-cell replication in MIN6 cells; MIN6 cells proliferation, ATPlite luminescence, 48 h; cells starved in 0.2% serum; 100% = growth in 10% serum; proliferation, % at 10 µM; hit rate 0.29% among 330,000; AID 2380;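 active = compounds whose signal lies at least 3.5 SD above the mean of all wells on their plate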;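 also: 0% = DMSO-treated cells in low-serum medium and 100% = 10% serum control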
CR mimetic SO = caloric restriction mimetics inhibiting age-related superoxide in yeast; superoxide response (% of plate mean), % at 10 µM; S. cerevisiae aged cells, superoxide DHE fluorescence; active compounds read low; hit rate 0.18% among 330,000;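 active = superoxide response under a set limit, about three screen SD below normal, cut at about 65% in these data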;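 also: yeast aged for seven days with compound at 30 °C before DHE staining; 100% = average MFI of all compound-treated wells on the plate with controls excluded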
pCIP destab = compounds decreasing mouse p/CIP protein stability; Q05BA5; F442A p/CIP-EGFP cells, EGFP fluorescence, 16 h; decrease of EGFP signal, % at 10 µM; hit rate 0.01% among 290,000;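 active = EGFP signal decrease of at least 30% at 10 µM or well 3 SD below plate mean, unless failing retest; inactive = the rest, including hits failing retest or dose response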
Target sequence (Q05BA5 1-1403): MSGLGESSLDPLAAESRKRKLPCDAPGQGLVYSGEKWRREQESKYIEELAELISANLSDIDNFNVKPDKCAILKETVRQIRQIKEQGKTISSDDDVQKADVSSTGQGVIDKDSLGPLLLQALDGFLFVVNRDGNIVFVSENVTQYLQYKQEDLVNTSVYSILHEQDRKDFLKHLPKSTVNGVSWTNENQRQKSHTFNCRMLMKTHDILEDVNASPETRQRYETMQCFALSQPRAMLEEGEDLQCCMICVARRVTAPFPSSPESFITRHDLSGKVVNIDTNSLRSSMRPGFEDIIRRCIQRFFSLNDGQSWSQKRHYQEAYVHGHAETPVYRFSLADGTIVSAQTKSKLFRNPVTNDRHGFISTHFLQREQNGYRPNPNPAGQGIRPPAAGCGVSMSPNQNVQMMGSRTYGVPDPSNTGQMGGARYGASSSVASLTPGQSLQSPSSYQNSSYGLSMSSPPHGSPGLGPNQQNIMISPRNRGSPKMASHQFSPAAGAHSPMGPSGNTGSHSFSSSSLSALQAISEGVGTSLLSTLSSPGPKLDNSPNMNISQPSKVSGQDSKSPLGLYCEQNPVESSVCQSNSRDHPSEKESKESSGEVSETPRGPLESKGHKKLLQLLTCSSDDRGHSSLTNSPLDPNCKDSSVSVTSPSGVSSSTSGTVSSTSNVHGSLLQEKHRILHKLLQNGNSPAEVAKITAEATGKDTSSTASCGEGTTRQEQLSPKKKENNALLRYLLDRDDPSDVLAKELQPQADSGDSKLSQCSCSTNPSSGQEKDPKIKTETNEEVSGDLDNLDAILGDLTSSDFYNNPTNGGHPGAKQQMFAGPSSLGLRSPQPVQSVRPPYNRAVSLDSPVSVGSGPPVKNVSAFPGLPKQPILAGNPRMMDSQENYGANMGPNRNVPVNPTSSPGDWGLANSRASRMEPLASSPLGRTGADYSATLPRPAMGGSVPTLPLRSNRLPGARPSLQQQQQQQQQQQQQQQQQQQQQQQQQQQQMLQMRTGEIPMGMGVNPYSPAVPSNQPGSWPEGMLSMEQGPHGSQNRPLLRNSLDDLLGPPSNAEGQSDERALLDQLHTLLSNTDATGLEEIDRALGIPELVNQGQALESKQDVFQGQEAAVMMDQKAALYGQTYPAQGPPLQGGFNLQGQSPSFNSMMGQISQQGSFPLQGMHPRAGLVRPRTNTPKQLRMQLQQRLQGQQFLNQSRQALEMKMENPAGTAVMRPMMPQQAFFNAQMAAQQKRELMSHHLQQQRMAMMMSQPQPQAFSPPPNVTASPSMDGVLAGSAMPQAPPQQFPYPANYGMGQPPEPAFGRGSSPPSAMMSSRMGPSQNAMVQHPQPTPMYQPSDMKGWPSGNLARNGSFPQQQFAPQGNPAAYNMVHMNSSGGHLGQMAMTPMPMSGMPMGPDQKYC
Cardio protect = myocardial damage modulation in H9c2 cells; H9c2 cardiomyocytes, H2O2 injury protection, ATPLite, 2 h; protection from H2O2 cell death, % at 20 µM; hit rate 0.63% among 360,000;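 active = compounds giving at least 50% protection of heart cells from peroxide-induced death in the single-dose screen, raw or plate-pattern-corrected value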;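 also: 0% = DMSO wells with peroxide and 100% = DMSO wells without peroxide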
HSV replic up = HSV replication enhancement | HSV replication augmentation in cells, fold increase | maximum fold increase | hit rate 0.005% among 220,000 | AID 1956; in the data active = maximum fold increase above about 1.5; tested in PC3 cells
CR mimetic CP = yeast aging superoxide inhibition, cherry pick confirmation | shares compounds with CR mimetic SO | S. cerevisiae aging, superoxide DHE fluorescence; active compounds read low | superoxide response (% of plate), % at 10 µM | hit rate 1% among 850 | AID 434994;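 active = superoxide signal below 65% of the plate average of sample wells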;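 also: cells aged with compound for 7 days at 30 degrees C before staining; 100% equals mean DHE fluorescence of all compound wells on the plate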
DHE fluor count = compound alters DHE oxidation or fluorescence in yeast. shares compounds with CR mimetic SO. S. cerevisiae BY4741, flow cytometry; active compounds read low. fluorescence response, % at 10 µM. 850 tested, under 10 active. AID 435000;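 active = fluorescence response below 15%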;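 also: percent of the mean fluorescence averaged over all compound wells on the plate; lower means stronger quenching of DHE signal or ROS scavenging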
* = called active by the depositor; i = inactive; . = no result given; ! = not active in a repeat. Most compounds without a hit are left out; they make up all but 1.4% or so of the library.

SMILES | V-ATPase pHluor | beta cell repl | CR mimetic SO | pCIP destab | Cardio protect | HSV replic up | CR mimetic CP | DHE fluor count
Cc1cc(C)c(NC(=O)CN2CCN(c3ccccn3)CC2)c(C)c1 | -2 | -3 | 99 | -10 | 3 | . | 105 | 101
OCCCNc1ncnc2c1cnn2-c1ccc(Cl)cc1 | -2 | -5 | 92 | 8 | -14 | . | 92 | 90
COc1ccc(Cl)cc1NC(=S)N1CCCC1 | 1 | -4 | 111 | -14 | 7 | i | . | .
CCCCCCCCSc1nnc(-c2ccc(OC)cc2)o1 | -1 | -1 | 87 | 2 | -24 | i | 103 | 93
CC(C)(C)c1cc(/C=C2\NC(=O)NC2=O)cc(C(C)(C)C)c1O | 2 | -4 | 100 | -5 | 4 | . | . | .
Cc1ccccc1OCC(=O)Nc1nnc(-c2ccncc2)s1 | 1 | -1 | 95 | -2 | 6 | i | . | .
COc1ccc2c(c1)c1nnc(SC)nc1n2C | 3 | -2 | 44* | 8 | -3 | i | 67 | 87
Cc1ccc2c(c1)C=CC(C)(C)S2=O (configuration not stated) | -1 | -2 | 64* | -14 | -1 | i | 97 | 112
CC1O[C@@H](OCC2O[C@@H](Oc3cc(O)c4c(c3)OC(c3ccc(O)cc3)CC4=O)[C@H](O)[C@@H](O)[C@@H]2O)[C@H](O)[C@H](O)[C@H]1O (some centres not stated) | 0 | 1 | 62* | . | -2 | . | 104 | 92
O=C(c1ccc(Cl)cc1)N1CCN(c2ccc(F)cc2)CC1 | 0 | -2 | 71 | -9 | -8 | i | 89 | 103
COc1ccc(CC(=O)Nc2cc(S(=O)(=O)N3CCOCC3)ccc2N2CCCC2)cc1OC | -3 | 0 | 93 | . | 7 | . | 84 | 92
COc1ccccc1C(=O)N1CCN(c2cccc(Cl)c2)CC1 | 0 | -1 | 95 | -4 | 0 | i | 80 | 97
Cc1ccc2c(c1)N(CC(=O)NCC1CCCO1)C(=O)C(C(C)C)O2 (configuration not stated) | -4 | -1 | 101 | -7 | 3 | . | . | .
COc1ccc(Cl)cc1NS(=O)(=O)c1ccc(OC)c(OC)c1 | -2 | 1 | 100 | -11 | 10 | i | . | .
CC(CSC(=O)c1ccccc1)C(=O)N1c2ccccc2CC1C(=O)O (configuration not stated) | . | . | . | . | 0 | . | . | .
COc1ccccc1NC(=O)CSc1ccc2nnc(-c3ccc(C)cc3)n2n1 | 0 | 0 | 109 | -16 | 69* | . | . | .
Cc1ccsc1CN(C)CC(=O)NCC(=O)Nc1ccc(F)c(F)c1F | 2 | -3 | 90 | . | 3 | . | . | .
CC(C)n1c(=O)c2ccccc2n1Cc1cn(Cc2cccs2)nn1 | . | . | . | . | 3 | . | . | .
COc1ccc(C(=O)NCC(=O)N/N=C/c2ccco2)cc1OC | 1 | 2 | 113 | -14 | 0 | . | . | .
CC(=O)Oc1ccc(N(C(C)=O)S(=O)(=O)c2ccc(C)cc2)c2ccccc12 | 0 | -6 | 97 | . | 7 | . | . | .
O=C(NN=C1CCCCCC1)c1cn(-c2ccccc2)nc1-c1ccccc1 | 2 | 0 | 64* | 2 | -4 | i | 126 | 103
CCOc1ccc2nc(SCC(=O)c3ccc(O)cc3O)sc2c1 | 0 | 3 | 50* | -7 | -16 | . | 101 | 94
O=C(Nc1ccccc1)/C(=C/c1cccnc1)NC(=O)c1ccco1 | 1 | -2 | 62* | -3 | 3 | i | 113 | 101
O=C(Nc1ccccc1)/C(=C\c1ccccc1)NC(=O)c1ccco1 | -1 | -2 | 92 | 6 | 2 | i | . | .
CCOC(=O)CC1C(=O)NCCN1C(=S)NC(=O)c1ccc(C)c(Br)c1 (configuration not stated) | . | . | . | . | 4 | . | . | .
SMILES | V-ATPase pHluor | beta cell repl | CR mimetic SO | pCIP destab | Cardio protect | HSV replic up | CR mimetic CP | DHE fluor count
CC(C)OC(=O)CSc1nnc(-c2ccc(Cl)cc2Cl)o1 | -1 | -2 | 107 | 1 | -12 | i | 93 | 92
COC(=O)c1cccc2nc3c(C(C)O)cccc3nc12 (configuration not stated) | 1 | -1 | 50* | 2 | 5 | i | 66 | 113
COC(=O)c1cnn(-c2ccc(Cl)cc2)c1/C=N/NC(N)=S | -5 | 0 | 115 | -14 | 3 | i | . | .
Cc1nc(CC(C)C)cc(C(=O)N2CCCC(CNS(=O)(=O)c3cccs3)C2)n1 (configuration not stated) | 1 | -2 | 108 | -12 | 1 | i | . | .
CCc1ccc(NC(=O)CSc2nnc(-c3ccccn3)n2C)cc1 | 4 | -2 | 65* | -6 | 0 | i | 89 | 91
Cc1ccc(-c2nnc(Nc3ccc4c(c3)OCO4)c3ccccc23)cc1S(=O)(=O)NCCO | 1 | -1 | 103 | 13 | 15 | i | 103 | 94
CC(C)c1ccc(NC(=O)Cn2c(=O)oc3ccccc32)cc1 | 0 | -6 | 65* | -2 | -10 | . | 95 | 110
Cc1cc(C)cc(NC(=O)N2CCNC(=O)C2CC(=O)Nc2cc(Cl)ccc2Cl)c1 (configuration not stated) | -2 | -3 | 64* | -20 | 3 | . | 99 | 109
Cc1csc(NC(=O)C2CC(=O)N(c3ccc(C)c(C)c3)C2)n1 (configuration not stated) | 2 | -3 | 103 | 0 | -4 | . | . | .
CCOC(=O)c1sc(NC(=O)COC(=O)C(CCSC)NC(C)=O)nc1C (configuration not stated) | -2 | 1 | 89 | -1 | 7 | i | . | .
C=C(C)CNC(=S)NNC(=O)CCn1c2ccccc2c2ccccc21 | -2 | -3 | 104 | 0 | 2 | i | 104 | 91
CCOc1ccc(S(=O)(=O)NC(C)C)cc1C(N)=O | -2 | -1 | 96 | 16 | 0 | i | . | .
CC(C)[C@H](NC(=O)c1ccc(Br)cc1)C(=O)NC1CCCCC1 | 0 | 0 | 101 | . | -3 | . | . | .
CC(=O)c1ccc(N2CCN(C(=O)c3ccc(Br)cc3)CC2)c(F)c1 | 1 | -3 | 88 | -12 | -21 | i | 90 | 109
Clc1ccccc1-c1nc(N/N=C/c2cccnc2)c2ccccc2n1 | 2 | -1 | 100 | -13 | 78* | i | . | .
COc1cc(OC)c(OC)cc1CN1CCN(Cc2ccco2)CC1 | 1 | -3 | 94 | 5 | 0 | . | . | .
Cc1ccc(S(=O)(=O)N2c3ccccc3-c3c(ssc3=S)C2(C)C)cc1 | 4 | -3 | 105 | 2 | -6 | i | . | .
CN(Cc1ccccc1)S(=O)(=O)c1ccc(Cl)c(C(=O)NCCCN2CCOCC2)c1 | -6 | 5 | 76 | . | 1 | . | . | .
Cn1c(=O)c(C(=O)NNC(=O)c2ccccc2F)c(O)c2ccccc21 | 3 | -4 | 64* | -19 | 7 | . | 91 | 89

Screening data: PubChem BioAssay, several laboratories
